Experimental data: PubChem BioAssay AID813 (Sanford-Burnham Center for Chemical Genomics, 2007)
In all, about 64,000 compounds went through this assay and fewer than 10 were called active.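 The calls were made as follows: active = activation factor of at least 2 at 20 µM, relative to controls; inactive = the rest.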 A selection follows.

What follows are compounds tested against Alkaline phosphatase, tissue-nonspecific isozyme (Homo sapiens) (UniProt P05186) (assay: human TNAP enzyme activators, primary screen, biochemical, luminescent, intermediate phosphate acceptor level (AID 813)). Settings: purified TNAP, CDP-star luminescence, 100 mM DEA, 30 min; at 20 µM; hits give high values; scale: 0 levamisole-inhibited, 1 vehicle-only enzyme.
Sequence of Alkaline phosphatase, tissue-nonspecific isozyme (Homo sapiens) (P05186 whole entry, looked up): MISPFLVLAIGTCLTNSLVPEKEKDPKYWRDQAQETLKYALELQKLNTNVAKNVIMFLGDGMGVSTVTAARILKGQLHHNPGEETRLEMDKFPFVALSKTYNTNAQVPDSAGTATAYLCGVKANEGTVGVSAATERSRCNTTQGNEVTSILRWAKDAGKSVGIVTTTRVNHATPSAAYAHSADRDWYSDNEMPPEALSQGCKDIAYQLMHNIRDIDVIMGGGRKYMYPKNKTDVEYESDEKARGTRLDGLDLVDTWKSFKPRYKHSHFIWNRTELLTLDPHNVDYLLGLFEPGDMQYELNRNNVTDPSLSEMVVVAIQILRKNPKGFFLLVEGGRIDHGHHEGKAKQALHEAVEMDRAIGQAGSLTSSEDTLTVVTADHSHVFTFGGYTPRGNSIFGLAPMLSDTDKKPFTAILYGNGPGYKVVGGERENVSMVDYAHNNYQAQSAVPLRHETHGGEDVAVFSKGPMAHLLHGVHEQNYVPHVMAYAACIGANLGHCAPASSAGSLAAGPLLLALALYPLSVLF

Activation factor, inactive:
CCOC(=O)c1cc2occc2n1CC(=O)NC1CCC(C)CC1 (stereo not drawn) 0.9
COc1ccccc1C(=O)Oc1ccc(N2C(=O)CCC2=O)cc1 0.9
Cc1ccc2c(C(=O)CN3CCCC3)c(C)[nH]c2c1 0.9
CCOC(=O)C1C(=O)OC2(CCCC2)C1C(=O)OCC (stereo not drawn) 0.9
Cc1coc2c(O)cc3c(c12)OC1(N2CCCCC2)C(=O)NCCCC31 (stereo not drawn) 0.9
CCn1c(SCC(=O)Nc2cc(C)c(Cl)cc2OC)nnc1-c1ccco1 1
CCCS(=O)(=O)C(=C1Nc2ccccc2N1)S(=O)(=O)CCC 0.9
C=CCn1c(C2CC(=O)N(c3ccc(C)cc3)C2)nc2ccccc21 (stereo not drawn) 0.9
CC(C)c1ccc(NC(=O)NC2CCCCC2)cc1 0.9
COc1ccc2nc(NC3=NCN(CC4CCCO4)CN3)nc(C)c2c1 (stereo not drawn) 0.9
COc1cc(OC)c(C(=O)NC2CC(C)(C)NC(C)(C)C2)cc1OC 1
CC1(C)Cc2c(sc3nc4n(c(=N)c23)CCCCC4)CO1 0.4
Cc1ncn(C23CC4CC(CC(O)(C4)C2)C3)n1 1
COCCN1C(=O)c2oc3c(C)cc(C)cc3c(=O)c2C1c1cccc(O)c1 (stereo not drawn) 0.8
O=C(COc1ccc2c3c(c(=O)oc2c1)CCC3)NC1CCCCC1 1
Cc1ccc(S(=O)(=O)NCc2csc(C)n2)c(C)c1 0.9
Cc1cc(N2C(=O)C(=O)/C(=C(/O)c3ccc(Cl)cc3)C2c2cccc(Br)c2)no1 (stereo not drawn) 0.8
Cc1cc(Nc2ccccc2)n(CCC#N)n1 1
CC1Cc2nc(SCC(=O)Nc3ccccc3F)n(C)c(=O)c2S1 (stereo not drawn) 1
CN1CCC2(CC1)NC(=O)NC2=O 1
O=C(OCC(=O)N1CCN(C(=O)c2ccco2)CC1)c1ccccc1Cc1ccccc1 1
Fc1cc(F)c2nc(N3CCOCC3)sc2c1 0.9
COc1ccc(S(=O)(=O)N2CCCC(C(=O)Nc3ccc(NC(=O)c4ccccn4)cc3)C2)cc1 (stereo not drawn) 0.8
Cc1ccc(S(=O)(=O)c2c(N)n(C)c3nc4ccccc4nc23)cc1 0.9
CCOC(=O)N1CCN(C(=O)c2ccc3nc4cc(Cl)ccc4c(=O)n3c2)CC1 0.9
Cc1ccc(C(=O)Nc2ccccc2C(=O)NC2CCCCC2)cc1S(=O)(=O)N1CCOCC1 0.9
O=C(NC1CCCCC1)c1ccc2c(=O)n(CC3CCCO3)c(=O)[nH]c2c1 (stereo not drawn) 1
Cc1ccc(S(=O)(=O)NC(C)C(=O)Nc2ccccc2C(=O)N2CCCC2)cc1 (stereo not drawn) 0.9
